From PubChem BioAssay
Activity calls are given as the source filed them. Unless noted, no rule for the calls is given here.

Assays:
[1] = system: XIP peptide (Xip251-270) binding; experiment: XIP fragment 251-270 binding compounds – biochemical, small-molecule microarray, fluorescence 635/667 nm, 0.1 µg/mL protein, primary screen (AID 1182); conditions: fluorescent protein binding, 635 nm, higher = more signal, called active from +8 up or from −8 down
XIP peptide (Xip251-270) = experiment: compounds binding XIP fragment 251-270 – biochemical, small-molecule microarray, fluorescence 635/667 nm, 0.5 µg/mL protein, primary screen (AID 1183); conditions: fluorescence 635 nm, higher = more signal
[2] = blood-stage malaria parasite viability loss – strain 3D7, DAPI fluorescence, 100 nL, primary screen (AID 1184);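 also: parasites grown inside human red blood cells in medium with human serum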; conditions: P. falciparum 3D7 growth, 3 d, higher = more signal
[3] = molecular target: Homeobox protein Hox-A13 (Mus musculus) (UniProt Q62424); experiment: disruptors of Hoxa13 oligonucleotide interaction – biochemical, fluorescence polarization, labeled oligonucleotide, primary screen (AID 1185); conditions: Hoxa13:DNA binding, 15 min, higher = more signal, called active from +8 up or from −8 down
Sequence of Homeobox protein Hox-A13 (Mus musculus) (Q62424 whole entry, looked up): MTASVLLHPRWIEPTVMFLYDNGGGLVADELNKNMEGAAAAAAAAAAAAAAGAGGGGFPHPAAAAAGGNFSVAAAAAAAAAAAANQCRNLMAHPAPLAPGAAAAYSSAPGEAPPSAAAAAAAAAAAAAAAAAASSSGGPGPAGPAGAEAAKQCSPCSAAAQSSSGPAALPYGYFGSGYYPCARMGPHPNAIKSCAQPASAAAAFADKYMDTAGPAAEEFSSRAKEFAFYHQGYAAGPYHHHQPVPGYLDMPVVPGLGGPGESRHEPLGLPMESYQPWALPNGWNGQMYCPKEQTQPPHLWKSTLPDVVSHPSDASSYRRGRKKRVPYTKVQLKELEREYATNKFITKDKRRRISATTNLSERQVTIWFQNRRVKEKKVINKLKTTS

[4] = blockers of DNA damage checkpoint Chk1 activation – imaging, HeLa, hydroxyurea, phospho-Chk1 antibody, percent positive cells, primary screen (AID 1186); conditions: hydroxyurea-induced phospho-Chk1 immunofluorescence imaging, higher = more signal
[5] = blockers of DNA damage checkpoint Chk1 activation – imaging, HeLa, hydroxyurea, phospho-Chk1 nuclear intensity, primary screen (AID 1187); conditions: hydroxyurea-induced phospho-Chk1 immunofluorescence imaging, higher = more signal

Row | Structure (SMILES) | composite z-score [1] | composite z-score (XIP peptide (Xip251-270)) | z-score [2] | z-score [3] | z-score [4] | z-score [5]
1 | O=C1NC(=O)C2C1C=CC(C(O)c1cccc3ccccc13)N2Nc1ccc(Cl)cc1Cl (configuration not stated) | 1.46 (inactive) | 0.497 | -0.0879 | -4.57 (inactive) | 0.461 (inactive) | 0.3 (inactive)
2 | COC(=O)[C@@]1(Cc2ccccc2)[C@H]2c3cc(C(=O)N(C)C)n(CCN4CNCC4=O)c3C[C@H]2CN1C(=O)c1ccccc1 | 0.858 (inactive) | 1.01 | -0.17 | -2.94 (inactive) | -0.232 (inactive) | -0.33 (inactive)
3 | [N-]=[N+]=Nc1ccccc1[C@H]1OC(c2ccc(OCCCO)cc2)=N[C@@]1(Cc1ccccc1)C(=O)N1CCCCC1 | 0.391 (inactive) | 0.664 | -1.95 | -2.71 (inactive) | -0.549 (inactive) | -0.463 (inactive)
4 | Cc1ccc(S[C@]2(C(=O)O)CC(=O)N(Cc3cc(C(F)(F)F)cc(C(F)(F)F)c3)[C@@H]2c2ccc(CO)cc2)cc1 | -0.287 (inactive) | -1.25 | 0.777 | -3.18 (inactive) | 0.0261 (inactive) | -0.641 (inactive)
5 | O=C1O[C@@H](c2ccccc2)[C@@H](c2ccccc2)N2[C@@H](c3ccccc3OCCO)[C@]3(C(=O)Nc4ccc(C#CCCO)cc43)[C@@H](C(=O)N3CCCCCCC3)[C@H]12 | 8.49 (active) | 1.02 | -2.23 | 3.66 (inactive) | -0.333 (inactive) | -0.462 (inactive)
6 | CCOc1cc(C(O)C2C=CC3C(=O)N(C)C(=O)C3N2Nc2ccccc2)ccc1O (configuration not stated) | 0.705 (inactive) | 0.273 | -0.211 | -2.42 (inactive) | -0.0768 (inactive) | -0.677 (inactive)
7 | COC(=O)[C@@]1(Cc2ccc(OC)cc2)[C@H]2c3cc(C(=O)N(C)C)n(CCO)c3C[C@H]2CN1C(=O)c1ccccc1 | -0.509 (inactive) | -0.947 | 0.302 | -4.38 (inactive) | 0.931 (inactive) | 0.524 (inactive)
8 | CN(C)CCCCNC(=O)[C@@H]1C[C@@H]2C(=O)N[C@@H](Cc3ccccc3)C(=O)N2[C@@H]1c1cccc(OCCO)c1 | 0.096 (inactive) | 0.762 | 0.0546 | -3.94 (inactive) | -1.08 (inactive) | -0.295 (inactive)
9 | CCCNC(=O)[C@@]1(c2ccc([N+](=O)[O-])cc2)CC(=O)N(C2CCCCC2)[C@@H]1c1ccc(CO)cc1 | 2.45 (inactive) | 0.73 | -0.47 | -3.27 (inactive) | 0.0926 (inactive) | 0.213 (inactive)
10 | C=CC[C@@]1(C(=O)N2CCOCC2)N=C(c2ccc(OCCCO)cc2)O[C@@H]1c1ccccc1CN=[N+]=[N-] | 0.74 (inactive) | 0.758 | -2.26 | -5.78 (inactive) | 0.0151 (inactive) | 0.349 (inactive)
11 | CN1C(=O)C2C=CC(C(O)C#Cc3ccccc3)N(Nc3ccccc3)C2C1=O (configuration not stated) | 0.783 (inactive) | 0.794 | -0.351 | -4.25 (inactive) | -0.0435 (inactive) | 0.113 (inactive)
12 | O=C(N1CCCCC1)[C@@]1(CCS(=O)(=O)c2ccccc2)COC(c2ccc(OCCCO)cc2)=N1 | 1.16 (inactive) | 0.809 | -2 | -5.2 (inactive) | -0.0331 (inactive) | -0.187 (inactive)
13 | CCOC(=O)C1=CC[C@@H](c2cccc(Cl)c2)N(S(=O)(=O)c2ccc(C)cc2)C1 | 1.46 (inactive) | 0.662 | -0.639 | -1.21 (inactive) | -0.566 (inactive) | -0.272 (inactive)
14 | CCOC(=O)c1ccc(NC(=O)O[C@H]2[C@H](OC(=O)Nc3ccc4c(c3)OCO4)[C@@H](OC(=O)Nc3ccc4c(c3)OCO4)[C@@H](OC)O[C@@H]2CO)cc1 | 1.15 (inactive) | 0.894 | -2.42 | -8.16 (active) | -0.301 (inactive) | -0.0975 (inactive)
15 | COc1ccc(NC(=O)O[C@H]2[C@H](OC(=O)Nc3ccccc3)[C@@H](OC(=O)Nc3ccccc3)[C@@H](OC)O[C@@H]2CO)cc1 | 0.551 (inactive) | 0.925 | -2.47 | -6.22 (inactive) | -0.454 (inactive) | -0.429 (inactive)
16 | CCOC(=O)C[C@H]1[C@H](OC(=O)c2cc3ccccc3oc2=O)[C@@H](NC(=O)c2ccc(-c3ccccc3)cc2)c2cc(OCCCO)ccc2N1C(=O)c1ccc2ccccc2n1 | 0.155 (inactive) | 0.339 | -0.949 | -2.27 (inactive) | -0.359 (inactive) | -0.583 (inactive)
17 | CC(C)N1C(=O)c2ccccc2[C@@H](C(=O)NC2CC2)[C@@H]1c1ccc(CO)cc1 | 0.11 (inactive) | 0.461 | 0.314 | -2.99 (inactive) | -0.0392 (inactive) | -0.0337 (inactive)
18 | C=C(C)C1CCC(C(O)C2C=CC3C(=O)N(C)C(=O)C3N2N2CCCCC2)CC1 (configuration not stated) | 0.763 (inactive) | 0.622 | -0.122 | -5.66 (inactive) | 0.692 (inactive) | 0.133 (inactive)
19 | COC(=O)[C@@]1(Cc2ccc(OC)cc2)[C@H]2c3cc(C(=O)N(C)C)n(C[C@H](O)CO)c3C[C@H]2CN1C(=O)c1ccccc1 | 0.309 (inactive) | -0.587 | -1.74 | -3.35 (inactive) | 0.708 (inactive) | 0.22 (inactive)
20 | CCCCC(O)C1C=CC2C(=O)N(c3ccccc3)C(=O)C2N1Nc1ccc(C(C)C)cc1 (configuration not stated) | -0.0775 (inactive) | 0.706 | -0.243 | -2.48 (inactive) | -0.638 (inactive) | -1.2 (inactive)
21 | CN(C)c1ccc(C(O)C2C=CC3C(=O)N(c4ccccc4)C(=O)C3N2Nc2ccc([N+](=O)[O-])cc2)cc1 (configuration not stated) | -0.0383 (inactive) | 0.648 | -0.704 | -5.57 (inactive) | 0.55 (inactive) | -0.576 (inactive)
22 | O=C1NC(=O)C2C1C=CC(C(O)CCc1ccccc1)N2Nc1ccc(Cl)cc1Cl (configuration not stated) | 0.157 (inactive) | 0.284 | 1.5 | -5.96 (inactive) | 0.738 (inactive) | 0.185 (inactive)
23 | COc1ccc([Si](C)(C)[C@@H]2[C@@H](CCn3cc([C@H](O)c4ccccc4)nn3)O[C@]3(C(=O)N(Cc4ccc(N5CCC5=O)cc4)c4ccccc43)[C@H]2C)cc1 | -0.325 (inactive) | 0.641 | -2.47 | -2.32 (inactive) | -0.169 (inactive) | 0.663 (inactive)
24 | COC(=O)[C@@]1(Cc2ccccc2)[C@@H]2C(=CC(=O)[C@H]2CC(=O)C(=O)N(C)C)CN1C(=O)c1ccccc1 | 0.0477 (inactive) | 0.345 | -0.99 | -3.77 (inactive) | 0.0041 (inactive) | 0.253 (inactive)
25 | CCOC(=O)C[C@H]1[C@H](OC(=O)c2ccc(C(=O)c3ccccc3)cc2)[C@@H](NC(=O)Cc2ccc(OC)cc2)c2cc(OCCCO)ccc2N1C(=O)c1ccccc1 | 0.922 (inactive) | -0.281 | -0.133 | -1.88 (inactive) | 0.72 (inactive) | 0.343 (inactive)
26 | NC(=O)NCC#Cc1ccc2c(c1)[C@]1(C(=O)N2)[C@H](C(=O)NC[C@H](O)c2ccccc2)[C@H]2C(=O)O[C@H](c3ccccc3)[C@H](c3ccccc3)N2[C@@H]1c1ccc(OCCO)cc1 | 0.869 (inactive) | 0.528 | -0.0803 | -2.75 (inactive) | 0.179 (inactive) | 0.446 (inactive)
27 | COc1cc(OC)c(C(O)C2C=CC3C(=O)N(C)C(=O)C3N2NC(=O)OC(C)(C)C)cc1Br (configuration not stated) | -0.121 (inactive) | 0.759 | -0.107 | -2.6 (inactive) | 0.111 (inactive) | -0.0533 (inactive)
